Measurements taken from PubChem BioAssay (NCATS).
Unmarked numbers belong to inactive results. Inconclusive results are not listed. Where a call stands in place of a potency, no number is given. Active and inactive are the calls of the source. Unless noted, calls follow the shape of the dose curve; as a rule, active = well fitted curve in the direction sought with a large enough effect; inconclusive = small, poorly fitted or top-dose-only effect, or another doubt; inactive = no such curve, though single readings can be large; an effect the other way counts as inactive or inconclusive.

How the values were obtained:
[1] = biological target: Cytochrome P450 2D6 (Homo sapiens) (UniProt P10635); assay: qHTS Assay for Inhibitors and Substrates of Cytochrome P450 2D6 (AID 891);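 also: luciferin methyl ether substrate demethylated by CYP2D6 with NADPH regeneration; nearly all actives have a fitted effect of over 60% in size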
Procedure, shortened: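 Luminescent read-out of luciferin formed by 5 nM human CYP2D6 demethylating 30 uM Luciferin-ME EGE (Km level) over 60 min at room temperature after NADPH regeneration addition. Data normalized to full inhibition by 1.43 uM quinidine.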

[2] = biological target: Lysosomal acid glucosylceramidase (Homo sapiens) (UniProt P04062); assay: Glucocerebrosidase-p2 (AID 348; in the data active = potency below about 10 µM; also: potency is read from the fitted curve at half-maximal effect); settings: purified GBA, blue fluorogenic substrate, 40 min
Procedure, shortened: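 Normal human glucocerebrosidase (0.2 nM) with blue fluorogenic substrate (80 uM final) in citrate/phosphate pH 5.9 with 10mM sodium taurocholate, 0.01% tween-20; 40 min RT, NaOH/glycine stop; fluorescence Ex 365/Em 440; AC50 from a titration from 0.6 nM upwards.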

[3] = biological target: Methanococcus maripaludis chaperonin (MmCpn) (UniProt Q6LX38); assay: High-Throughput Screening for Modulators of Cytosolic Chaperonin Activity: MmCpn Primary Screen (AID 488978);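 also: 50 nM MmCpn enzyme hydrolysing 30 µM ATP at 37 °C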
Procedure, shortened: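 ADP formation read by HTRF Transcreener, 665/590 nm emission after 320 nm excitation. Enzyme: archaeal chaperonin at 50 nM final; substrate ATP 30 uM final; 10 min, 37C, after 5 min compound preincubation at RT.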

[4] = biological target: D(1A) dopamine receptor (Homo sapiens) (UniProt P21728); assay: HTS Assay for Allosteric Agonists of the Human D1 Dopamine Receptor: Primary Screen for Agonists (AID 488981)
Procedure, shortened: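 Tetracycline-induced HEK293 T-REx cells force-coupled to calcium signalling were incubated overnight at 30 C and dye-loaded at room temperature. Calcium flux over 180 s after compound addition flagged agonists; a further 180 s read after EC20 dopamine flagged potentiators.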

[5] = biological target: D(1A) dopamine receptor (Homo sapiens) (UniProt P21728); assay: HTS Assay for Allosteric Agonists of the Human D1 Dopamine Receptor: Primary Screen for Antagonists (AID 488983);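 also: calcium flux response to an EC80 dopamine challenge measured with no-wash dye; nearly all actives have a fitted effect of over 65% in size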
Procedure, shortened: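 In this primary screen, compounds are applied to calcium-dye-loaded HEK293 T-REx cells with force-coupled D1 expression induced overnight at 30 C. An EC80 of dopamine follows the 180 s compound phase, and calcium is monitored for a further 180 s.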

[6] = Validation screen for small molecules that induce genotoxicity in human embryonic kidney (HEK293T) cells expressing luciferase-tagged ELG1 (AID 493106)
Procedure, shortened: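 In this validation screen, increased ELG1-luciferase signal flags compounds causing genetic stress. HEK293T reporter cells are treated 16 hr (37 °C, 5% CO2), developed with ONE-Glo for 30 min at room temperature, and imaged on a CCD-based reader.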

[7] = biological target: ATPase family AAA domain-containing protein 5 (Homo sapiens) (UniProt Q96QE3); assay: Validation screen for small molecules that inhibit ELG1-dependent DNA repair in human embryonic kidney (HEK293T) cells expressing luciferase-tagged ELG1 (AID 493107);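 also: cells co-treated with the DNA-damaging agent 5-fluorouridine alongside compound; inhibitors lower the ELG1-luciferase luminescence signal; nearly all actives have a fitted effect of over 70% in size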
Procedure, shortened: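 Compounds reducing 5-fluorouridine-driven ELG1-luciferase signal in HEK293T cells were scored; exposure lasted 16 hr at 37 °C with luminescence detected via ONE-Glo.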

[8] = qHTS for Inhibitors of Cell Surface uPA Generation: Validation Assay (AID 493164);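 also: RAW 264.7 macrophage cells exposed to compound for 18 h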
Procedure, shortened: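 Compounds are titrated over seven points (2.45 nM–38.3 uM final) onto pre-plated RAW 264.7 cells and incubated for 18 h. Retained intracellular ATP, measured with ATP-Lite, indicates blocked lethal factor entry.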

[9] = biological target: Peptidyl-prolyl cis-trans isomerase NIMA-interacting 1 (Homo sapiens) (UniProt Q13526); assay: qHTS Validation Assay to Find Inhibitors of Pin1 (AID 504536; active = well fitted inhibition curve with a large enough effect in the polarisation, with a control signal flat, not every such curve was filed as active; the % refers to the polarisation)
Procedure, shortened: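 Fluorescence polarization competition: compounds (titration) displace HiFluor-488-labeled Pin1-1b peptide from Pin1 (0.3 uM final) in pH 7.5 HEPES buffer with DTT, 10 min at room temperature; %Activity normalized to no-enzyme wells, curves fitted.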

[10] = biological target: Phosphoglycerate kinase, glycosomal (Trypanosoma brucei brucei) (UniProt P07378); assay: qHTS Validation Assay to Find Inhibitors of Phosphoglycerate Kinase (AID 504547)
Procedure, shortened: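 In TEA buffer (100mM, pH 7.6) containing 5mM MgCl2 and 0.01% Tween-20, the GAPDH-coupled PGK reaction proceeded for 60 minutes at room temperature before a single luminescence reading using Kinase-Glo Plus.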

[11] = biological target: phosphoglycerate mutase (Leishmania major) (UniProt Q4Q090); assay: qHTS Validation Assay to Find Inhibitors of Phosphoglycerate Mutase (AID 504548)
Procedure, shortened: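 Lm PGAM at 1.25 nM final with substrate in 100 mM TEA pH 7.6, 5 mM MgCl2, 0.01% Tween-20; 45 min at room temperature. Kinase-GloPlus added, 10 min, end-point luminescence read.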

[12] = Inducers of the Endoplasmic Reticulum Stress Response (ERSR) in human glioma: Validation (AID 504836)
Procedure, shortened: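 Stably transfected U87-MG human glioma cells carrying a GRP78-based luminescent sensor were seeded at 1000 cells/well, pin-dosed with compounds and incubated 16 h. Luciferase reagent was then added, and end-point luminescence was read after 10 min at room temperature.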

[13] = qHTS for Inhibitors of ATXN expression: Validation of Cytotoxic Assay (AID 588349)
Procedure, shortened: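 Toxicity of test compounds toward HEK293 cells is scored from cellular ATP content measured by CellTiter Glo. Cells receive titrated doses and incubate 72 hr at 37 degrees C beforehand.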

[14] = qHTS for Inhibitors of ATXN expression: Validation (AID 588378); also: nearly all actives have a fitted effect of over 75% in size
Procedure, shortened: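 Cells: HEK293-ATXN2-FFLuc, phenol-red free DMEM, 2 h attachment. Compound pin-transfer, 24 h, 37 degrees C, 5% CO2. CellTiter-Fluor 30 min, Ex405/Em525; Bright-Glo 5 min, luminescence 2 s exposure.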

[15] = biological target: Glucagon-like peptide 1 receptor (Homo sapiens) (UniProt P43220); assay: qHTS of GLP-1 Receptor Agonists: LOPAC Validation (AID 624148);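 also: higher luminescence signal means agonism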
Procedure, shortened: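 HEK293 cells stably co-expressing a cAMP-responsive luciferase reporter and a hypersensitive GLP-1R were plated 12 h at 37 °C and exposed to compounds for 4-6 hr at 37 °C, 5% CO2. Luminescence was read 12 min after adding detection reagent.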

[16] = qHTS of Nrf2 Activators: LOPAC Validation (AID 624149)
Procedure, shortened: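 Following overnight seeding in 5% FBS OPTI-MEM, AREc32_Fluc cells receive compounds for a 24 hr incubation at 37 deg C with 5% CO2. Steady-Glo is added, and after 30 min at RT luminescence is recorded.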

[17] = HTS Assay for Allosteric Antagonists of the Human D2 Dopamine Receptor: Hit Validation in HTRF (AID 624455);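 also: stable D1 dopamine receptor cell line scored for blocking the D1 response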
Procedure, shortened: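 Validation of hits used D1 receptor stably expressed in cells with HTRF detection of response inhibition; origin screen measured calcium flux following EC80 dopamine in a force-coupled, inducible Hek293 Trex D2 cell line.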

[18] = qHTS Assay for Identification of Small Molecule Antagonists for Thrombopoietin (TPO) Signaling Pathway (AID 918); settings: TPO-dependent cell signaling reporter, antagonist mode; also: potency is read from the fitted curve at half-maximal effect; nearly all actives have a fitted effect of over 60% in size
Procedure, shortened: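 Antagonist mode at EC50 TPO (26 pM) in IL-3-free medium; murine Ba/F3 cells with human TPO receptor and GPIIb-promoter luciferase, 24 hrs at 37 C before luminescent detection.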

[19] = Primary qHTS for small molecule stabilizers of the endoplasmic reticulum resident proteome: Secreted ER Calcium Modulated Protein (SERCaMP) assay (AID 1508630)
Procedure, shortened: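 The SH-SY5Y reporter protocol was run at 3 concentrations up to 38.3 uM (primary) or 11 concentrations (follow-up): 16 h compound, 100 nM thapsigargin for 4 h, then extracellular luciferase luminescence.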

CP262 = assay: qHTS profiling for inhibitors of Plasmodium falciparum proliferation (AID 504749); also: nearly all actives have a fitted effect of over 60% in size; settings: P. falciparum in erythrocytes, SYBR Green DNA, 72 h; series mostly up to 28.7 µM
Procedure, shortened: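 Fluorescence of SYBR Green-bound parasite DNA, read at 485/535 nm, served as the growth measure. Infected erythrocytes were cultured with compound 72 h; artemisinin (0.29 uM) and DMSO wells defined the normalization range.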

Sequence of D(1A) dopamine receptor (Homo sapiens) (P21728 whole entry, looked up): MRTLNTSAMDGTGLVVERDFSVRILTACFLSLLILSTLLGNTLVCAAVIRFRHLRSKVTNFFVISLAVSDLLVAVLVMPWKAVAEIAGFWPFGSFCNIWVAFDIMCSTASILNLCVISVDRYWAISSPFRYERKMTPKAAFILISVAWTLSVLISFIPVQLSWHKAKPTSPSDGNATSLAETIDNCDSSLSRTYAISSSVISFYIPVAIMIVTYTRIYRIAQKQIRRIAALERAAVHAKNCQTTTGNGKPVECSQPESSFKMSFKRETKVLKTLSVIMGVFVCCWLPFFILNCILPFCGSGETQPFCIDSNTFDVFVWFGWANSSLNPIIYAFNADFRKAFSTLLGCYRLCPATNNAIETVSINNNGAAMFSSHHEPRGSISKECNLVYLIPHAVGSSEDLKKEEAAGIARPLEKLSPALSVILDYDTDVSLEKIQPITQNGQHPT
Sequence of Phosphoglycerate kinase, glycosomal (Trypanosoma brucei brucei) (P07378 whole entry, looked up): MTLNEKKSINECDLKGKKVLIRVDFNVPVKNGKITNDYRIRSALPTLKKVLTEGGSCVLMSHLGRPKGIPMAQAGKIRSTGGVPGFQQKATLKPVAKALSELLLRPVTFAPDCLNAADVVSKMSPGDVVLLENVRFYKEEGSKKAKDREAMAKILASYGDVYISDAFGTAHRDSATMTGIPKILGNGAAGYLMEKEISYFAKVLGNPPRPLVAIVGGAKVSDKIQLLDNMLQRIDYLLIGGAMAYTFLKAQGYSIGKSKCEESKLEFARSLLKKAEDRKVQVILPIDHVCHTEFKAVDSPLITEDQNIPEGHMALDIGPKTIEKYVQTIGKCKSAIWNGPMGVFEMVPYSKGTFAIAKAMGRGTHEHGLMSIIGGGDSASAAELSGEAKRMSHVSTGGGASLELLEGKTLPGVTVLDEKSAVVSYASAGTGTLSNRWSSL
Sequence of Methanococcus maripaludis chaperonin (MmCpn) (Q6LX38 1-543): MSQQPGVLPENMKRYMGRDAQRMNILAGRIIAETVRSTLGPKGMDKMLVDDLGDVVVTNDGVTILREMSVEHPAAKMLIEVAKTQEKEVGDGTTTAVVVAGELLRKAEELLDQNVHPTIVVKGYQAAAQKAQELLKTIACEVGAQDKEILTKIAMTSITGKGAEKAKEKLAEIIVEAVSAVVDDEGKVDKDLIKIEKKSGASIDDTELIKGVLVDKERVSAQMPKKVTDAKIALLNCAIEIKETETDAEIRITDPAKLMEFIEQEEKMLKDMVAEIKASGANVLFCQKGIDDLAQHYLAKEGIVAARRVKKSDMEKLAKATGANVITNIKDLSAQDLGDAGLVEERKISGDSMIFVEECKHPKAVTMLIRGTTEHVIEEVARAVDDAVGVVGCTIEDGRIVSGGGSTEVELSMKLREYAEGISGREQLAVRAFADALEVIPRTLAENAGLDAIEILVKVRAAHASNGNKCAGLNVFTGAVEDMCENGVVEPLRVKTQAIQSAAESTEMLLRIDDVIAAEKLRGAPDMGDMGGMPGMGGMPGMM
Sequence of ATPase family AAA domain-containing protein 5 (Homo sapiens) (Q96QE3 whole entry, looked up, the tested form may be a part): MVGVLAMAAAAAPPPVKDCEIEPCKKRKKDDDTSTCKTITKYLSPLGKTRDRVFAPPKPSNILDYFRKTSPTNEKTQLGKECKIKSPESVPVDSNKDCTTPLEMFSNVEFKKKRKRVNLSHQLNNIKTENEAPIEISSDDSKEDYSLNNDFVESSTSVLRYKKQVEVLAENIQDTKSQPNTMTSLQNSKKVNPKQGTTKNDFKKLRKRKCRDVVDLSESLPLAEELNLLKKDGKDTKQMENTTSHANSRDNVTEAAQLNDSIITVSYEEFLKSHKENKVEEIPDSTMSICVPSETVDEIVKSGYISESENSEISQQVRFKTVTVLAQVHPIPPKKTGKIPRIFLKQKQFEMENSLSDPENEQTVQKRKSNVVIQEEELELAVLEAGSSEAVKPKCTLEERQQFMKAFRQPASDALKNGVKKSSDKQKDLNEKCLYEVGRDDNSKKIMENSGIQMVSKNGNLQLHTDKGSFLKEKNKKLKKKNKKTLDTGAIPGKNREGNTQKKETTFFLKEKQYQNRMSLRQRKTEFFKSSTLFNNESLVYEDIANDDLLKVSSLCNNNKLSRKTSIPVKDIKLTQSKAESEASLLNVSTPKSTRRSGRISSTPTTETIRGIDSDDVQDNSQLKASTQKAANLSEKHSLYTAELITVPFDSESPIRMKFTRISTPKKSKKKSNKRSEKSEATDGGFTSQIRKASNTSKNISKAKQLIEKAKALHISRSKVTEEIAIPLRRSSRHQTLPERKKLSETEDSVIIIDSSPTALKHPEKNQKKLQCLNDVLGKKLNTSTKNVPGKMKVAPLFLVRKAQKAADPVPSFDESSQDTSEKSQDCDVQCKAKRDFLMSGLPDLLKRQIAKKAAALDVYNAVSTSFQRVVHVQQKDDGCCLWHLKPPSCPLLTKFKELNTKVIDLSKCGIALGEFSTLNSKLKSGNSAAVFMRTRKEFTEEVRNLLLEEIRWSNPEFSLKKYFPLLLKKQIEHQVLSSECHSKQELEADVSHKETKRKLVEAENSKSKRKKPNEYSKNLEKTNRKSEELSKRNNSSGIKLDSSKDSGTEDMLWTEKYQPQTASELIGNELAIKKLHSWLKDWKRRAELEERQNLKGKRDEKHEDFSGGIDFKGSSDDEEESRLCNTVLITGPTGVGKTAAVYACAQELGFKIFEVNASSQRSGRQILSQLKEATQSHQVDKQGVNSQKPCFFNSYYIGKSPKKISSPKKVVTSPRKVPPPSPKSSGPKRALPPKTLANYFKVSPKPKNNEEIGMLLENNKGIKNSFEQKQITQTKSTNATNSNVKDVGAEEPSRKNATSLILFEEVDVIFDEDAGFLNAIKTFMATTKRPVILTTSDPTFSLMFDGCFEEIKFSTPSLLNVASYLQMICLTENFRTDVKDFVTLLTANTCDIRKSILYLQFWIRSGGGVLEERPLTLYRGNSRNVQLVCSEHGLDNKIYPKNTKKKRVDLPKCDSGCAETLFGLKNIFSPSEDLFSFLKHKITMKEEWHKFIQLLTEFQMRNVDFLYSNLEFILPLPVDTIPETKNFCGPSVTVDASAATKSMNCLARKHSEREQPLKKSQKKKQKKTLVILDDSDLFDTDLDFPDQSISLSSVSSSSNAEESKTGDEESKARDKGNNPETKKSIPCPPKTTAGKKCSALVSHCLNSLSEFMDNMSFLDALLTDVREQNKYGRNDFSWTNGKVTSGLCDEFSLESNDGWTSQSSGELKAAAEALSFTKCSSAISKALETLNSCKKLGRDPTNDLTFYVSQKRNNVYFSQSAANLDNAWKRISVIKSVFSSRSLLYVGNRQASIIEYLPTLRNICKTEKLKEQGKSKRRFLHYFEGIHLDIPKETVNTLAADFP
Sequence of phosphoglycerate mutase (Leishmania major) (Q4Q090 1-553): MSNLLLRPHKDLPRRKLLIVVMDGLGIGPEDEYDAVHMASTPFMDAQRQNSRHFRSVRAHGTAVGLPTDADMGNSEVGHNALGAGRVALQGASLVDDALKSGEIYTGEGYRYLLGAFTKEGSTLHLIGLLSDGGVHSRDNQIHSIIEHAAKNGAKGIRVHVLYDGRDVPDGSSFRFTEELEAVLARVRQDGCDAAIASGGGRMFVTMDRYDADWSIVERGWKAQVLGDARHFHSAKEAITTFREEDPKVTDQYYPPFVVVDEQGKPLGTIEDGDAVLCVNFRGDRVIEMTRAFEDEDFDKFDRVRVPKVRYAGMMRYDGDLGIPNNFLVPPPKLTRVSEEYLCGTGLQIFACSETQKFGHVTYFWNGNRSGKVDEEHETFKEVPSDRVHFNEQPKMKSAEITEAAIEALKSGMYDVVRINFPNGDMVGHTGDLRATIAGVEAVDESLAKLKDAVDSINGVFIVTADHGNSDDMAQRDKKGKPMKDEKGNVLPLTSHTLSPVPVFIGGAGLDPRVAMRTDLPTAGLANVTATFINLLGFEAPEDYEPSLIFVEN
Sequence of Glucagon-like peptide 1 receptor (Homo sapiens) (P43220 whole entry, looked up): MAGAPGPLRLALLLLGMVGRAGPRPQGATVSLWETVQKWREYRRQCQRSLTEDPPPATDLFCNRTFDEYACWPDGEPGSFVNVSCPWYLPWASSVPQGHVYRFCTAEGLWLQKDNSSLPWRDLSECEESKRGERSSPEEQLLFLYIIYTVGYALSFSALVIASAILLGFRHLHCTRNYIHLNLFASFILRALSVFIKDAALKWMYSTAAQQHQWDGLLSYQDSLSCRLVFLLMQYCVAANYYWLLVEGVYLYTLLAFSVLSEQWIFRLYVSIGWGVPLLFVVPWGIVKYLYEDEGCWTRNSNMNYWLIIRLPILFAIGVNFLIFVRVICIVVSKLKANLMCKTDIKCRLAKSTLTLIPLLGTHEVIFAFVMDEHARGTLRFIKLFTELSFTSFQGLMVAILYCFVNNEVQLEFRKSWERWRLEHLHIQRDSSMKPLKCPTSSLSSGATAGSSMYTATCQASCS
Sequence of Peptidyl-prolyl cis-trans isomerase NIMA-interacting 1 (Homo sapiens) (Q13526 whole entry, looked up): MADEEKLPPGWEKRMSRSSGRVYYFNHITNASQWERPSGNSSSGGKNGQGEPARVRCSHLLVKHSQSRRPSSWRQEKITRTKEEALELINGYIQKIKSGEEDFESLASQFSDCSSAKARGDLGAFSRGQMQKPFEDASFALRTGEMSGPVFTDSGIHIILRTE
Sequence of Cytochrome P450 2D6 (Homo sapiens) (P10635 whole entry, looked up): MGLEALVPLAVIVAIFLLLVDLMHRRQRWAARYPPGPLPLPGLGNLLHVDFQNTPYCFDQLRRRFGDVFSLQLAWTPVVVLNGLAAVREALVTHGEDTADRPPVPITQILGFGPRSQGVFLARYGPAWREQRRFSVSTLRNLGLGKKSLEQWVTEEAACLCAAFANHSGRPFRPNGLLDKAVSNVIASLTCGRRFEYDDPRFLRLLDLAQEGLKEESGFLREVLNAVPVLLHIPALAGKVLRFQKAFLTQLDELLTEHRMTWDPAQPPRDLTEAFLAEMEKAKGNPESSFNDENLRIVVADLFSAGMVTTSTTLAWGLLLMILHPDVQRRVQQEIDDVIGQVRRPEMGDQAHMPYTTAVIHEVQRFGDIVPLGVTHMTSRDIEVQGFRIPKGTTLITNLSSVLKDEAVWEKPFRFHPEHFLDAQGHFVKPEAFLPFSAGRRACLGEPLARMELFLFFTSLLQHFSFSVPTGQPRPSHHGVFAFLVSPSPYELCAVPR

CN(C)[C@@H]1C(=O)C(C(N)=O)=C(O)[C@]2(O)C(=O)C3=C(O)c4c(O)cccc4[C@@](C)(O)[C@@H]3C[C@@H]12
Potency [1]: inactive

CC(C)(O)/C=C\C(=O)[C@](C)(O)[C@H]1[C@H](O)C[C@]2(C)[C@@H]3CC=C4[C@@H](C=C(O)C(=O)C4(C)C)[C@]3(C)C(=O)C[C@@]12C
Potency [2]: > 11.4 µM

CC12CCC3C(CCC4=C(O)C(=O)CCC43C)C1CCC2=O (stereo not drawn)
outcome [3]: inactive | outcome [4]: inactive | outcome [5]: inactive | outcome [6]: inactive | Potency [7]: inactive | outcome [8]: inactive | outcome [9]: inactive | outcome [10]: inactive | outcome [11]: inactive | outcome [12]: inactive | outcome [13]: inactive | outcome [14]: inactive | outcome [15]: inactive | outcome [16]: inactive | outcome [17]: inactive

C[C@H]1C2Cc3ccc(O)cc3[C@]1(C)CCN2CC1CC1
outcome [3]: inactive | outcome [4]: inactive | outcome [5]: inactive | outcome [6]: inactive | Potency [7]: inactive | outcome [8]: inactive | outcome [9]: inactive | outcome [10]: inactive | outcome [11]: inactive | outcome [12]: inactive | outcome [13]: inactive | outcome [14]: inactive | outcome [15]: inactive | outcome [16]: inactive | outcome [17]: inactive

NCC#Cc1ccccc1
Potency [18]: 6.31 µM (active)

O=C1/C(=C\c2ccccc2)C[C@@]2(O)[C@H]3Cc4ccc(O)c5c4[C@@]2(CCN3CC2CC2)[C@H]1O5
outcome [19]: inactive

CC(C)(O)C1C2OC(=O)C1[C@]1(O)C[C@H]3O[C@]34C(=O)O[C@H]2[C@]14C (stereo partly drawn) (tested in a mixture with another compound)
Potency (CP262): inactive

CCCC[N+]1(C)C2CC(OC(=O)C(CO)c3ccccc3)CC1C1OC12 (stereo not drawn)
Potency (CP262): inactive

CC[C@@H](CO)NC(=O)[C@H]1C=C2c3cccc4c3c(cn4C)C[C@H]2N(C)C1
outcome [19]: inactive

CCCCN1C2CCC1CC(OC(c1ccc(F)cc1)c1ccc(F)cc1)C2 (stereo not drawn)
Potency [18]: 10 µM (active)
